Most compounds without a hit are left out; they make up all but 1.1% or so of the library.
PrP 5UTR inh: inhibition of PrP 5' UTR reporter expression. cell-based PrP 5' UTR mRNA reporter, plate reader. inhibition, % (no concentration beside the values). 340,000 compounds, 0.35% hits. AID 488862, 2010; in the data active = inhibition above about 52%
PfHsp40 yeast: rescue of yeast from PfHsp40 toxicity, primary screen, S. cerevisiae, ATP luminescence; S. cerevisiae expressing PfHsp40, growth rescue; growth rescue, % at 12.5 µM; 340,000 compounds, 0.68% hits; in the data active = growth rescue above about 28%, passing the limit was not always enough; inconclusive = no clear call, values can overlap the other calls;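 note: yeast W303a lacking pdr1 and pdr3 grown in galactose medium; growth measured after three days at 30 °C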
FadD28 binding: inhibitors of FadD28 bisubstrate probe binding, primary screen, biochemical, fluorescence polarization, single point; Mycobacterium tuberculosis FadD28 fatty-acid-AMP ligase; inhibition, % at 12.5 µM; 360,000 compounds, 0.22% hits; AID 588549, 2011; in the data active = inhibition above about 8.5%, passing the limit was not always enough; inconclusive = no clear call, values can overlap the other calls
Mtb BioA inh: M. tuberculosis BioA enzyme inhibitors, primary screen, biochemical, plate reader, single point, HTS. 360,000 compounds, 0.096% hits. purified M. tuberculosis BioA enzyme. 7,8-diaminopelargonic acid synthase BioA (Mycobacterium tuberculosis). inhibition, % at 9.99 µM; in the data active = inhibition above about 40%; inconclusive = no clear call, values can overlap the other calls
TcdB inh: TcdB glycohydrolase inhibitors, primary screen, biochemical, single point, plate reader; TcdB glycohydrolase enzymatic assay; inhibition, % at 9.99 µM; 350,000 compounds, 0.24% hits; AID 652162, 2013; in the data active = inhibition above about 10%
Target sequence (P18177 whole entry, looked up): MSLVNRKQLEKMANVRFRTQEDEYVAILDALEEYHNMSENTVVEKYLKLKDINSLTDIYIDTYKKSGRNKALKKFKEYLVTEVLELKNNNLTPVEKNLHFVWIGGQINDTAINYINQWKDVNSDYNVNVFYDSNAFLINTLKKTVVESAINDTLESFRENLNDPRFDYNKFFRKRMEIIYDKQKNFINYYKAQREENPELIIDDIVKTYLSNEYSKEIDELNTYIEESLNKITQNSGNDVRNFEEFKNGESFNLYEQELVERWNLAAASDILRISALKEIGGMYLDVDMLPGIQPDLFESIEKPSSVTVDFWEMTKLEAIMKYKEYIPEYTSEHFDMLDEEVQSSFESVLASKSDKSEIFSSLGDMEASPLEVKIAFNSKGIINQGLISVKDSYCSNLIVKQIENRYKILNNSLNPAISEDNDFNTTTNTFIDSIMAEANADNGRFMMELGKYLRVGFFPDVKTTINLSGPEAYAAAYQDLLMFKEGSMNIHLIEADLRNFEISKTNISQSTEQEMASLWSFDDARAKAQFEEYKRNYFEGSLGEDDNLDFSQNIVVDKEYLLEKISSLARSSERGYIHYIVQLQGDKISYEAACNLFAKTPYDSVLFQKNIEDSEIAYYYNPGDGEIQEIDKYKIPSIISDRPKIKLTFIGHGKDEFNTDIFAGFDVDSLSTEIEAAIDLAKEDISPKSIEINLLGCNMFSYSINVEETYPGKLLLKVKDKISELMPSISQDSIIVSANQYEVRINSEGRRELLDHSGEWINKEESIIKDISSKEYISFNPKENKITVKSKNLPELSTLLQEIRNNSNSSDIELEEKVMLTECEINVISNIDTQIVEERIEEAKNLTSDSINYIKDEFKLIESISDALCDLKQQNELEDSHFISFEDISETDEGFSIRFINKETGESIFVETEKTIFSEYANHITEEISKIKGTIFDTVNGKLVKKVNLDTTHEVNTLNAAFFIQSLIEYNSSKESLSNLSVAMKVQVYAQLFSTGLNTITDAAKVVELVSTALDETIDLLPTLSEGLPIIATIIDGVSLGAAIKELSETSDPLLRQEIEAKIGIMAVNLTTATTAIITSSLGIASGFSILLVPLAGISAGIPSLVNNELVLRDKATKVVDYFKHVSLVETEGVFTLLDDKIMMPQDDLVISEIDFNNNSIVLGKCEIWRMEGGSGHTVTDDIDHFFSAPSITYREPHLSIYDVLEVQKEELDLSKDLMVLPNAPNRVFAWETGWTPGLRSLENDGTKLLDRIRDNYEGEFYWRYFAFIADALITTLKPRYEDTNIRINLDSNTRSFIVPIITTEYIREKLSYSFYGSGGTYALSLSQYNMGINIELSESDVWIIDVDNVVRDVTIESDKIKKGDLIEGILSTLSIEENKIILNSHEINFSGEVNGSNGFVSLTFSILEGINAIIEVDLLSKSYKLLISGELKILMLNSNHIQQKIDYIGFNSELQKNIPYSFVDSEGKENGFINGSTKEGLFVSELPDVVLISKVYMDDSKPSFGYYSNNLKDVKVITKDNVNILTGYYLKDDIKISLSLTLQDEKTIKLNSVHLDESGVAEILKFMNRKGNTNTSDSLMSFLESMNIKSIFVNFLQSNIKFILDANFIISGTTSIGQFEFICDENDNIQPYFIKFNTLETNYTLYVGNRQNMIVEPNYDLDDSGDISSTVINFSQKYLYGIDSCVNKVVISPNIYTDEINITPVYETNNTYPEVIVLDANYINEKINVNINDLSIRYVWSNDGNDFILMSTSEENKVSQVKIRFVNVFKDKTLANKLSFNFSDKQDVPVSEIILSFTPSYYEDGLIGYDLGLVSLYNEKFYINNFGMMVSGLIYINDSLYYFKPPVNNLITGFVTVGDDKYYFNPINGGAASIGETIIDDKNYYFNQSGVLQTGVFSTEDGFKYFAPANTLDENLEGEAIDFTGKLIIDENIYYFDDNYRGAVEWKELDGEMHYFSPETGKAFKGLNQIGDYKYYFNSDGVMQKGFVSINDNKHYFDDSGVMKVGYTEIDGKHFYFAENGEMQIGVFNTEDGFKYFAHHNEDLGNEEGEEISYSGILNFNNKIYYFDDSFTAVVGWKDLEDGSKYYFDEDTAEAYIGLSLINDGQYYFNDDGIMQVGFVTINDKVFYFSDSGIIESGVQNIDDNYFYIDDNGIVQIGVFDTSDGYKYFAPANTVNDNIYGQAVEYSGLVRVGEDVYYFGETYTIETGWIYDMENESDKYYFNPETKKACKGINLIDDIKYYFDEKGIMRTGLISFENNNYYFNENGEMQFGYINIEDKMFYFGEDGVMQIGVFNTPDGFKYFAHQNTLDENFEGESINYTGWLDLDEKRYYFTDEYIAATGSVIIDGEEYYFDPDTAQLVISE
PrP UTR cherry: prion 5' UTR mRNA inhibition, cherry-pick retest; 1,100 compounds, 48% hits; inhibition, % at 2.5 µM; shares compounds with PrP 5UTR inh; cell-based prion protein 5' UTR reporter, plate reader; in the data active = inhibition above about 54%; inconclusive = no clear call, values can overlap the other calls
A number is an active result; i = inactive; ? = inconclusive; nt = not tested or not shown.

SMILES	PrP 5UTR inh	PfHsp40 yeast	FadD28 binding	Mtb BioA inh	TcdB inh	PrP UTR cherry
COc1ccc(S(=O)(=O)N(C)C[C@@H]2Oc3ccc(NS(=O)(=O)c4cn(C)cn4)cc3CC(=O)N([C@@H](C)CO)C[C@H]2C)cc1	nt	nt	nt	i	i	nt
Cc1ccc(C(=O)n2c(N)nc3ccccc32)cc1	74.1	i	i	i	i	54.6
C[C@H]1CN([C@@H](C)CO)C(=O)Cc2cc(NC(=O)CCC(F)(F)F)ccc2O[C@@H]1CN(C)C(=O)Nc1ccccc1	nt	nt	nt	i	i	nt
CCCCCCCC(=O)NNC(=O)Cc1ccccc1	i	i	i	i	i	nt
Cc1cn([C@H]2C[C@H](O)[C@@H](CCC(=O)NCCc3c[nH]c4ccccc34)O2)c(=O)[nH]c1=O	58.5	i	i	i	i	i
C[C@@H]1CN([C@H](C)CO)C(=O)CCCn2cc(nn2)CO[C@@H]1CN(C)Cc1ccc2c(c1)OCCN2C	nt	nt	nt	i	i	nt
O=C(c1ccccc1)N1CCN(C(=O)c2ccc3c(c2)OCCO3)CC1	78.2	i	i	nt	i	i
N/C(=N\OC(=O)c1ccc2ccccc2c1)c1ccccn1	52.8	i	i	i	i	i
S=C(NCc1ccco1)Nc1cc(-c2ccccc2)[nH]n1	62.1	i	i	i	i	i
CC[C@]12c3[nH]c4ccccc4c3CCN1C(=O)C(CC(=O)NCCc1ccccn1)C[C@@H]2C(=O)N1CCN(C(=O)c2ccco2)CC1 (some centres undefined)	66.9	i	i	i	i	i
C[C@H]1CN([C@@H](C)CO)C(=O)Cc2cc(NC(=O)Cn3cnnn3)ccc2O[C@H]1CN(C)Cc1ccc2c(c1)OCO2	nt	nt	nt	i	i	nt
CC(=O)C[C@H](O)CC(=O)[C@@H]1OC(=O)CCCCCc2ccccc21	89.6	i	i	i	i	i
O=[N+]([O-])c1ccccc1S(=O)(=O)Nc1ccc(S(=O)(=O)Nc2nccs2)cc1	i	i	i	i	i	nt
O=C(Nc1nc2ccccc2[nH]1)c1ccc(F)cc1	i	i	i	nt	i	nt
COc1ccc(NC(=O)C/C(C)=N/NC(=O)c2ccncc2)c([N+](=O)[O-])c1	54	i	i	i	i	i
CCCNC(=O)[C@@H]1[C@@H](CO)[C@@H]2Cn3c(ccc(-c4ccccc4)c3=O)[C@H]1N2C(=O)C1CC1	nt	nt	nt	i	i	nt
COc1ccc(OCC(=O)N/N=C(\C)CC(=O)Nc2ccc(OC)cc2[N+](=O)[O-])cc1	i	i	i	nt	i	nt
O=C(CN1C(=O)c2ccccc2S1(=O)=O)c1ccccc1Cl	69.0	i	i	i	i	70.5
O=C(c1ccccc1)N1CCSc2sccc2C1=O	58.0	i	i	i	i	i
COc1ccc(CCNC(=O)c2ccc3c(c2)OCCO3)cc1	i	i	i	nt	nt	nt
O=S(=O)(N[C@H]1CC[C@@H](CCn2cc(C3(O)CCCC3)nn2)O[C@H]1CO)c1ccc(F)cc1	nt	nt	nt	i	i	nt
O=C1ON=C(c2ccccc2[N+](=O)[O-])/C1=C/c1cccc([N+](=O)[O-])c1O	90	i	i	i	i	i
C/C=C/c1ccc2c(c1)O[C@@H](CN(C)C(=O)c1ccccc1F)[C@@H](C)CN([C@@H](C)CO)S2(=O)=O	nt	nt	nt	i	i	nt
COC(=O)c1c(NC(=O)Cc2ccccc2)sc2c1CCN(C(C)C)C2	i	i	i	i	i	nt
Cc1noc(C)c1NC(=O)Nc1ccc2c(c1)C(=O)N([C@@H](C)CO)C[C@@H](C)[C@H](CN(C)S(C)(=O)=O)O2	nt	nt	nt	i	i	nt
SMILES	PrP 5UTR inh	PfHsp40 yeast	FadD28 binding	Mtb BioA inh	TcdB inh	PrP UTR cherry
CC(=O)NC(=S)NNC(=O)CCc1ccccc1	i	i	i	nt	i	nt
COc1cccc(NC(=O)Nc2cccc(C(=O)O)c2)c1	62.0	i	i	nt	i	62.9
Cc1cc(C(=O)COC(=O)C2=COCCO2)c(C)n1-c1ccccc1	81.6	i	i	nt	i	85.6
O=C(O)/C=C\C(=O)Nc1ccc(F)c(F)c1F	i	i	i	i	i	nt
CC1CCN(C(=O)c2ccc(COc3ccccc3Cl)o2)CC1	77	i	i	i	nt	i
CCCCn1c(C)nc2c(=O)n(C)c(=O)[nH]c21	i	i	i	i	nt	nt
CCCN1[C@H](C(=O)N2CCN(C)CC2)[C@@H](CO)[C@@H]2Cn3c(ccc(-c4ccccc4F)c3=O)[C@@H]21	nt	nt	nt	i	i	nt
